Data on three molecules can be found in PubChem BioAssay (EPA / NIEHS).

Holding throughout (settings): mRNA level, 48 h; actives raise or lower the signal
Read-out in assay [1]: Cyclin Dependent Kinase Inhibitor 1A (CDKN1A), CDKN1A (gene 1026)
In words: LTEA_HepaRG_CDKN1A: Life Technologies and Expression Analysis (LTEA) Assay for Cyclin Dependent Kinase Inhibitor 1A (CDKN1A) using HepaRG (AID 2283450). Put shortly:
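HepaRG, 48 h dosing, 8-pt half-log series from 100 uM top, 0.5% DMSO vehicle, duplicates. Readout: TaqMan qRT-PCR of CDKN1A transcript, housekeeping-normalized (ACTB, GAPDH, POLR2A). Up/down curve fit relative to DMSO.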

Read-out in assay [2]: Cyclin D1 (CCND1), CCND1 (gene 595)
In words: LTEA_HepaRG_CCND1: Life Technologies and Expression Analysis (LTEA) Assay for Cyclin D1 (CCND1) using HepaRG (AID 2283451).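 On AC50: differentiated human HepaRG liver cells in serum-free induction medium; TaqMan qRT-PCR transcript level normalised to ACTB GAPDH and POLR2A housekeeping genes.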 Put shortly: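 qRT-PCR (Fluidigm 96.96 array) read-out of transcript level, housekeeping-normalized (ACTB/GAPDH/POLR2A). HepaRG cells, 48 h chemical exposure, 8-point half-log series from 100 uM, 0.5% DMSO vehicle; gain or loss relative to DMSO baseline.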

Read-out in assay [3]: catalase (CAT), CAT (gene 847)
The assay can be described thus: LTEA_HepaRG_CAT: Life Technologies and Expression Analysis (LTEA) Assay for catalase (CAT) using HepaRG (AID 2283452). Put shortly: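 Expression of CAT was quantified by TaqMan qRT-PCR with ACTB/GAPDH/POLR2A normalization after 48 h chemical exposure of HepaRG. Eight-point half-log series, top 100 uM, in 0.5% DMSO; gain or loss fitted against vehicle.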

Read-out in assay [4]: flavin-containing dimethylaniline monooxygenases 3 (FMO3), FMO3 (gene 2328)
In words: LTEA_HepaRG_FMO3: Life Technologies and Expression Analysis (LTEA) Assay for flavin-containing dimethylaniline monooxygenases 3 (FMO3) using HepaRG (AID 2283453).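 On AC50: differentiated human HepaRG liver cells in serum-free induction medium.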 The method in brief:
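Eight-point concentration-response in serum-free HepaRG cultures (top 100 uM, 0.5% DMSO, 48 h). Read-out: FMO3 mRNA level normalized to three endogenous control genes, fitted bidirectionally versus vehicle.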

Read-out in assay [5]: Cytochrome P450 (CYP1A1), CYP1A1 (gene 1543)
The assay can be described thus: LTEA_HepaRG_CYP1A1: Life Technologies and Expression Analysis (LTEA) Assay for Cytochrome P450 (CYP1A1) using HepaRG (AID 2283454). Put shortly:
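qRT-PCR read-out: CYP1A1 transcript normalized to three housekeeping genes, fitted bidirectionally against 0.5% DMSO vehicle baseline. Human HepaRG cells, 48 h chemical exposure, 8-point half-log series topping at 100 uM.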

Read-out in assay [6]: CFLAR gene, CFLAR (gene 8837)
The assay can be described thus: LTEA_HepaRG_CFLAR: Life Technologies and Expression Analysis (LTEA) Assay for CFLAR gene using HepaRG (AID 2283455). The method in brief:
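Transcript level by qRT-PCR (normalized to ACTB, GAPDH and POLR2A) after 48 h chemical exposure of HepaRG cells, top concentration 100 uM with half-log steps, 0.5% DMSO vehicle, duplicates; fitted bidirectionally against DMSO baseline.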

Read-out in assay [7]: Forkhead box O1 (FOXO1), FOXO1 (gene 2308)
In words: LTEA_HepaRG_FOXO1: Life Technologies and Expression Analysis (LTEA) Assay for Forkhead box O1 (FOXO1) using HepaRG (AID 2283456). The method in brief:
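FOXO1 transcript quantified by qRT-PCR after 48 h chemical exposure (top 100 uM, half-log steps, 0.5% DMSO) of HepaRG cells, housekeeping-normalized (ACTB/GAPDH/POLR2A). Changes fitted in both directions relative to vehicle.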

Read-out in assay [8]: growth arrest and DNA damage 45 (GADD45A), GADD45A (gene 1647)
The assay can be described thus: LTEA_HepaRG_GADD45A: Life Technologies and Expression Analysis (LTEA) Assay for growth arrest and DNA damage 45 (GADD45A) using HepaRG (AID 2283458). Put shortly:
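HepaRG, 48 h exposure, 8 conc. (top 100 uM, half-log steps), 0.5% DMSO vehicle, duplicates. Read-out: qRT-PCR mRNA level, housekeeping-normalized (ACTB/GAPDH/POLR2A). Curves fit bidirectionally vs DMSO baseline.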

Read-out in assay [9]: Forkhead box O3 (FOXO3), FOXO3 (gene 2309)
The assay can be described thus: LTEA_HepaRG_FOXO3: Life Technologies and Expression Analysis (LTEA) Assay for Forkhead box O3 (FOXO3) using HepaRG (AID 2283459). The method in brief: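 FOXO3 transcript measured by qRT-PCR (normalized to ACTB, GAPDH, POLR2A) after 48 h exposure of HepaRG cells in serum-free induction medium. Duplicates, eight half-log concentrations up to 100 uM, 0.5% DMSO; gain or loss fitted against DMSO.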

Read-out in assay [10]: ABC Transporter (ABCB1), ABCB1 (gene 5243)
The assay can be described thus: LTEA_HepaRG_ABCB1: Life Technologies and Expression Analysis (LTEA) Assay for ABC Transporter (ABCB1) using HepaRG (AID 2283460). Put shortly: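 ABCB1 transcript level measured by TaqMan qRT-PCR against three housekeeping genes after 48 h chemical exposure of differentiated HepaRG cells. Top concentration 100 uM, half-log steps, eight points, 0.5% DMSO vehicle; bidirectional fit relative to DMSO.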

Read-out in assay [11]: growth arrest and DNA damage 45 (GADD45B), GADD45B (gene 4616)
In words: LTEA_HepaRG_GADD45B: Life Technologies and Expression Analysis (LTEA) Assay for growth arrest and DNA damage 45 (GADD45B) using HepaRG (AID 2283461). Put shortly:
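qRT-PCR read-out (Fluidigm TaqMan, housekeeping-normalized) of mRNA change in human HepaRG cells after 48 h chemical exposure; 8-point curve, top 100 uM, half-log steps, 0.5% DMSO vehicle; gain or loss fitted relative to DMSO baseline.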

Read-out in assay [12]: ABC Transporter (ABCC3), ABCC3 (gene 8714)
The assay can be described thus: LTEA_HepaRG_ABCC3: Life Technologies and Expression Analysis (LTEA) Assay for ABC Transporter (ABCC3) using HepaRG (AID 2283462). Put shortly:
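qRT-PCR read-out of ABCC3 transcript, normalized to three housekeeping genes (ACTB, GAPDH, POLR2A), after 48 h chemical exposure of human HepaRG cells. Eight half-log concentrations, highest 100 uM, in 0.5% DMSO; gain or loss fitted relative to DMSO baseline.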

Read-out in assay [13]: ABC Transporter (ABCB11), ABCB11 (gene 8647)
The assay can be described thus: LTEA_HepaRG_ABCB11: Life Technologies and Expression Analysis (LTEA) Assay for ABC Transporter (ABCB11) using HepaRG (AID 2283463). The method in brief: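 ABCB11 transcript levels quantified by TaqMan qRT-PCR against three housekeeping genes after 48 h chemical exposure of HepaRG cultures. Concentrations up to 100 uM in half-log steps, 0.5% DMSO vehicle; both induction and suppression scored.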

Read-out in assay [14]: ABC Transporter (ABCC2), ABCC2 (gene 1244)
In words: LTEA_HepaRG_ABCC2: Life Technologies and Expression Analysis (LTEA) Assay for ABC Transporter (ABCC2) using HepaRG (AID 2283464). The method in brief:
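qRT-PCR (TaqMan, Fluidigm array) read-out of ABCC2 mRNA, normalized to three housekeeping genes. Differentiated HepaRG cells were treated 48 h in serum-free induction medium with 8-point half-log series from 100 uM in 0.5% DMSO; curves fitted bidirectionally relative to DMSO.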

Read-out in assay [15]: Broad substrate specificity ATP-binding cassette transporter ABCG2 (Homo sapiens) (UniProt Q9UNQ0)
In words: LTEA_HepaRG_ABCG2: Life Technologies and Expression Analysis (LTEA) Assay for ABC Transporter (ABCG2) using HepaRG (AID 2283465). Put shortly: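 ABCG2 transcript was quantified by TaqMan qRT-PCR against three housekeeping genes in HepaRG cells. Cells were treated in duplicate for 48 h across an 8-point half-log series up to 100 uM, with 0.5% DMSO vehicle. Gain or loss versus DMSO was fit.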

Read-out in assay [16]: ATP-citrate lyase (ACLY), ACLY (gene 47)
The assay can be described thus: LTEA_HepaRG_ACLY: Life Technologies and Expression Analysis (LTEA) Assay for ATP-citrate lyase (ACLY) using HepaRG (AID 2283466). The method in brief: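 ACLY mRNA quantified by qRT-PCR on Fluidigm arrays against three housekeeping genes, after 48 h chemical treatment of HepaRG cells (top concentration 100 uM, half-log steps, 0.5% DMSO vehicle). Up- or down-regulation fitted relative to DMSO.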

Read-out in assay [17]: Alkaline Phosphatase, Placental (ALPP) gene, ALPP (gene 250)
In words: LTEA_HepaRG_ALPP: Life Technologies and Expression Analysis (LTEA) Assay for Alkaline Phosphatase, Placental (ALPP) gene using HepaRG (AID 2283468).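 On AC50: differentiated human HepaRG liver cells in serum-free induction medium.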 Put shortly: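 qRT-PCR readout of ALPP mRNA (Fluidigm TaqMan), normalized to ACTB/GAPDH/POLR2A, after 48 h chemical exposure of HepaRG cells; 8-point half-log series, top 100 uM, 0.5% DMSO vehicle. Bidirectional curve fit versus DMSO baseline.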

Read-out in assay [18]: Bcl-2 (BAD) gene, BAD (gene 572)
In words: LTEA_HepaRG_BAD: Life Technologies and Expression Analysis (LTEA) Assay for Bcl-2 (BAD) gene using HepaRG (AID 2283469). The method in brief:
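Read-out: qRT-PCR of BAD mRNA, normalized to three housekeeping genes. Human HepaRG cultures got 48 h chemical exposure in 0.5% DMSO, duplicate eight-point half-log series topping at 100 uM. Gain or loss of signal fitted versus DMSO vehicle.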

Read-out in assay [19]: Peroxisomal acyl-coenzyme A oxidase 1 (ACOX1) gene, ACOX1 (gene 51)
In words: LTEA_HepaRG_ACOX1: Life Technologies and Expression Analysis (LTEA) Assay for Peroxisomal acyl-coenzyme A oxidase 1 (ACOX1) gene using HepaRG (AID 2283467). Put shortly:
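ACOX1 transcript levels were quantified by TaqMan qRT-PCR against three housekeeping genes after 48 h chemical exposure of differentiated human HepaRG cells. Exposure used eight half-log steps topping at 100 uM, 0.5% DMSO vehicle, in duplicate. Bidirectional curve fits were made relative to DMSO.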

Active and inactive are the calls of the source. How the source made its calls: active means hit-call score of the fitted dose curve at least 0.9, where 1 is the maximum; inactive means score below 0.9.

Broad substrate specificity ATP-binding cassette transporter ABCG2 (Homo sapiens), sequence (Q9UNQ0 whole entry, looked up): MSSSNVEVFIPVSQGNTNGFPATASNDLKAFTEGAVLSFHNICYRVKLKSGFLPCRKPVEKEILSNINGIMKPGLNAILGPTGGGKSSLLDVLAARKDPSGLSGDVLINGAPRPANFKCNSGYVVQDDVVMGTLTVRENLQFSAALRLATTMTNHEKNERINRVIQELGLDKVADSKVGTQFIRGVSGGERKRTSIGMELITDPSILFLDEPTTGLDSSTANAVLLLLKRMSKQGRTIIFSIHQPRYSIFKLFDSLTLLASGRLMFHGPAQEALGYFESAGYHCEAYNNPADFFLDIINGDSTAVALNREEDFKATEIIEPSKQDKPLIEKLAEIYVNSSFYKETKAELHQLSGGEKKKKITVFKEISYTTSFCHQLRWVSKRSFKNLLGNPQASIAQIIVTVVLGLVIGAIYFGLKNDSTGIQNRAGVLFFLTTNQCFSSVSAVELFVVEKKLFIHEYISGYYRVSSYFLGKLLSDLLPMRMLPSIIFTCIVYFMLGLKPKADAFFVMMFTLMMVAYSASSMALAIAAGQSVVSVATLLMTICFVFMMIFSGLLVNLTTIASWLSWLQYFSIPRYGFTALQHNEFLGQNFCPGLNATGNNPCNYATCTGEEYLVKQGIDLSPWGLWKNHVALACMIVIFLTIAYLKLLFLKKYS

The AC50 is the concentration at which the activity in the assay is half-maximal. With `CC(C)(C)c1csc(-c2cc3cc(OCc4ccccc4CC(=O)O)ccc3o2)n1`, the outcome in assay [1], in assay [8], in [9], in assay [12] and in [18] was inactive. The AC50 was 50 µM (active) in assay [2]; 28.3 µM (active) in [3]; 73.5 µM (active) in assay [4]; 12.2 µM (active) in [5]; 73.5 µM (active) in [6]; 81.3 µM (active) in assay [7]. In addition, the AC50 in [10] was 79 µM (active); in assay [11], 42.6 µM (active); in assay [13] it was 15.8 µM (active); in assay [14], 93.8 µM (active); in assay [15], 15.8 µM (active); in assay [16] it was 87.4 µM (active). The half-maximal activity concentration (AC50) in assay [17] was 24.4 µM (active).

For the molecule `Cc1cccc2ccccc12`, the call in assay [1], in assay [2], in [3], in [4], in assay [5] and in [6] was inactive. The molecule was called inactive in assay [7], in assay [8], in [9], in [10], in assay [13] and in [14]. In addition, the result in assay [15], in assay [16], in assay [19], in assay [17] and in assay [18] was inactive.

Take `Cc1ccc(C(C)C)cc1`: the call in [1], in assay [2], in [3], in [4], in assay [6] and in assay [7] was inactive. Besides, the call in assay [8], in assay [9], in assay [10], in assay [12], in assay [13] and in assay [14] was inactive. For the same molecule, the outcome in assay [15], in [16], in assay [19], in assay [17] and in assay [18] was inactive. Besides, the AC50 in assay [5] was 74.9 µM (active).
